Screening data deposited in PubChem BioAssay by Sanford-Burnham Center for Chemical Genomics.
CYP2C9 inhib – inhibitors of human CYP2C9 | P11712 | CYP2C9 Supersomes, luciferin-H conversion, luminescence | inhibition, % at 5 µM | actives 20% (n = 96,000) | AID 777;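 active = blocking of liver enzyme CYP2C9 beyond about 50% at 5 µM, limit read from the data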
Pyk2 oligo antag – blocks oligomerization of human Pyk2 in cells; Q14289; Q293 cells, Pyk2 FERM NanoBiT luminescence; stronger effect = lower value; z-score (the deposit names both 25 µM and 10 µM); actives 0.83% (n = 99,000);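 active = Z-score of -3 or lower, scaled per plate to the spread of control and sample wells; inactive = z-score above -3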;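 note: negative z-score means lost luminescence so less FERM oligomerization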
Target sequence (Q14289 whole entry, looked up): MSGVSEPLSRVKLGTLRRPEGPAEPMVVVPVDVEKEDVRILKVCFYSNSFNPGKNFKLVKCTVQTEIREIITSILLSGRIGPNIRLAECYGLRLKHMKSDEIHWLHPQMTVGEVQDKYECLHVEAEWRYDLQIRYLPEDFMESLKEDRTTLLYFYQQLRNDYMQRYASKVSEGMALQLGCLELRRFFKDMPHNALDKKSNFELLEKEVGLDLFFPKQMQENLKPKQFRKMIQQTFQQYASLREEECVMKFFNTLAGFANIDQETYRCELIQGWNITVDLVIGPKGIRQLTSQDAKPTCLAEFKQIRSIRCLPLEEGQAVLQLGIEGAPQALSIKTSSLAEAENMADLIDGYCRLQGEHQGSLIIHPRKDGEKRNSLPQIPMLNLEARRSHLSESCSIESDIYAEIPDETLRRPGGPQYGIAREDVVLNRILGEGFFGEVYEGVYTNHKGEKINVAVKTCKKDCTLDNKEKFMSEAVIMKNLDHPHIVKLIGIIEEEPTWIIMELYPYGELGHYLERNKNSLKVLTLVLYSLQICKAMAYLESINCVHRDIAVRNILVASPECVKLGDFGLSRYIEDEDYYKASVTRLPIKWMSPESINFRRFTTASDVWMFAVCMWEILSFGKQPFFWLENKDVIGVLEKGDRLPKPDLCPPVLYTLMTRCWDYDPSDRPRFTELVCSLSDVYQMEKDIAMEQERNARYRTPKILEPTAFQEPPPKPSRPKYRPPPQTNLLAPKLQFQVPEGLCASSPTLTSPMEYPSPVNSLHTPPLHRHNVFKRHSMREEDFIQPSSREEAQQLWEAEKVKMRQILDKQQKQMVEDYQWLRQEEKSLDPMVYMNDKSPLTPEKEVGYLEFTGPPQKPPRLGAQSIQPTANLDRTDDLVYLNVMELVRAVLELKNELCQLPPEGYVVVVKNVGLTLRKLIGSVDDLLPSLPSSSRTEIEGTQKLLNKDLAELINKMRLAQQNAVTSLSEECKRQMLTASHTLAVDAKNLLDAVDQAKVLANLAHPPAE
CYP2C19 act – increases human CYP2C19 enzyme activity. AID 1025. P33261. 96,000 tested, under 10 active. recombinant CYP2C19, luciferin-H EGE luminescence; stronger effect = higher value; 0 = fully inhibited enzyme, 1 = untreated enzyme. activation factor at 5 µM;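 active = activation factor of at least 2 at 5 µM in the primary screen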;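 note: 0 = wells with 2.5 mM tranylcypromine and 1 = vehicle-only wells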
CYP2C9 activ – CYP2C9 (human) activation | P11712 | recombinant CYP2C9, luciferin-H conversion, luminescence; stronger effect = higher value; factor 1 = untreated enzyme, 0 = blocked | activation factor at 5 µM | actives 1.4% (n = 96,000) | AID 1024;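 active = activation factor of 2 or more for CYP2C9 at a 5 µM dose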;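 note: 0 = sulfaphenazole-blocked wells and 1 = vehicle-only wells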
CYP2C19 inhib – blocks human cytochrome P450 2C19; P33261; CYP2C19 Supersomes, luciferin-H EGE luminescence, 30 min; inhibition, % at 5 µM; actives 21% (n = 96,000);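 active = CYP2C19 inhibition above a set limit at 5 µM in the primary screen, cut at about 50% in these data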;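 note: plate controls were negative control wells for no effect and 2.5 mM tranylcypromine positive control for full effect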
The depositor's hits bear a star; · = not tested or not shown. Shown are actives, neighbours in structure and some others; about 28% of the full set was active somewhere.

SMILES	CYP2C9 inhib	Pyk2 oligo antag	CYP2C19 act	CYP2C9 activ	CYP2C19 inhib
COCc1cc(C)nc(N2CCNCC2)c1C#N	-15	1.3	1.1	1.1	-9
CN(CC(=O)Nc1ccc(C#N)cc1)Cc1ccc(Cl)cc1Cl	90*	-0.44	0.1	0.1	94*
CCOc1ccc2cc(C#N)c(SCC(=O)NC(C)CC)nc2c1 (stereo not drawn)	54*	·	1	0.5	-5
O=C1CC(c2cccs2)Cc2nc(NCC3CCCO3)ncc21 (stereo not drawn)	74*	-0.25	0.1	0.3	85*
COCCN(C(=O)Cc1cccs1)C(C(=O)NCc1ccc(OC)cc1)c1ccccc1 (stereo not drawn)	17	-0.07	0.9	0.8	14
O=C(CCCOc1ccc(Cl)cc1Cl)N1CCCc2ccccc21	36	0.31	0.7	0.6	32
Cn1c(=O)oc2cc(S(=O)(=O)N3CCOCC3)ccc21	-32	-0.56	1.3	1.3	-28
Cc1ccc(S(=O)(=O)CCC(=O)c2ccc(O)cc2O)cc1	-91	0.03	0.3	1.9	70*
O=C(COc1ccc(Br)cc1)N1CCN(c2ccccc2)CC1	37	1.9	0.3	0.6	71*
CC(=O)Nc1ccc(C(=O)/C=C/c2ccco2)cc1	·	-0.63	·	·	·
O=C(Nc1ccccn1)C(=O)N1CCCCC1	·	0.39	·	·	·
CCn1c(SCC(=O)c2ccc3c(c2)OCCO3)nnc1C(C)C	11	0.08	0.1	0.9	94*
O=C(CSc1nncn1-c1ccccc1)Nc1cc(Cl)cc(Cl)c1	-14	1.1	0.9	1.1	12
Cc1cccnc1Nc1nc(-c2ccc(O)c(O)c2)cs1	76*	-0.82	0.3	0.2	66*
O=C(Nc1sc2c(c1C(=O)NC1CCCCC1)CCC2)c1ccco1	49	-0.21	1	0.5	3
Cc1nn(C)c(=O)n1-c1ccc(Oc2ccccc2)cc1	91*	0.1	0.8	0.1	22
CS(=O)(=O)N(Cc1ccc(C(=O)NCc2ccco2)cc1)c1ccccc1	44	-0.09	1	0.6	0
CSc1cccc(NC(=O)CN(c2ccc(C)cc2C)S(C)(=O)=O)c1	62*	-3	0.1	0.4	95*
Cc1cc(C)c2c(n1)nn1c(N3CCN(c4ccccc4C)CC3)cc(C)nc21	·	-1	·	·	·
CCCNC(=O)c1ccccc1NC(=O)CN(c1ccccc1OCC)S(C)(=O)=O	58*	-0.37	0.8	0.4	17
CCOC(=O)C1CCN(C(=O)CSCc2nc(-c3ccc(OCC)cc3)oc2C)CC1	81*	0.85	0.5	0.2	54*
CCOC(=O)C1CCCN(Cc2sccc2C)C1 (stereo not drawn)	4	1.6	0.5	1	48
O=C(ONc1ccc(N=NC(=O)c2ccccc2O)cc1)c1ccccc1	71*	-0.01	0.2	0.3	84*
Cc1cccc(OCC(=O)Nc2ccccc2N2CCCCC2)c1	65*	-1	0.1	0.3	85*
O=C(Cn1cc(C(F)(F)F)ccc1=O)N1CCN(S(=O)(=O)c2ccc(Cl)cc2)CC1	5	0.33	1	0.9	2
SMILES	CYP2C9 inhib	Pyk2 oligo antag	CYP2C19 act	CYP2C9 activ	CYP2C19 inhib
COC(=O)c1ccc(NC(=O)CN(c2ccc(OC)cc2)S(C)(=O)=O)cc1	67*	-0.4	0.8	0.3	15
CCC1CCCCN1S(=O)(=O)c1ccc(C(=O)Nc2nnc(-c3ccccc3Cl)o2)cc1 (stereo not drawn)	·	-0.96	·	·	·
CCCOC(=O)c1ccc(NC(=O)/C=C/c2cccs2)cc1	·	-1.4	·	·	·
Cc1cc(C)nc(SC(C)C(=O)Nc2ccc(S(N)(=O)=O)cc2)n1 (stereo not drawn)	16	-1.4	1.1	0.8	-6
Cc1coc(C)c1C(=O)CC1(O)C(=O)N(Cc2ccccc2)c2ccccc21 (stereo not drawn)	39	0.24	0	0.6	98*
CCOc1ccccc1NC(=O)CSc1nnc(-c2ccco2)n1Cc1ccco1	58*	-1.4	0.1	0.4	86*
COc1ccccc1N1CCN(C(c2ccccc2Cl)c2nnnn2C(C)(C)C)CC1 (stereo not drawn)	13	-2	0.9	0.9	12
CC(=O)c1ccc(OC(C)C)c(CN2CCCCC2)c1	-9	-1	1.1	1.1	-11
COc1ccc(NC(=O)CSc2nnc(-c3ccccn3)n2Cc2ccco2)cc1OC	35	-0.19	0.8	0.7	15
CC(=O)N(c1ccccc1)C1SC(=O)N(c2ccccc2)C1=O (stereo not drawn)	9	1	0.6	0.9	41
Cc1[nH]n(-c2ccccc2)c(=O)c1C(C[N+](=O)[O-])c1ccccc1Cl (stereo not drawn)	92*	-0.82	0.1	0.1	88*
NC(=O)c1ccccc1NS(=O)(=O)c1cccs1	-90	0.3	0.9	1.9	14
O=[N+]([O-])c1ccc(N2CCN(S(=O)(=O)c3ccccc3)CC2)cc1NCc1cccnc1	36	-3.7*	0.9	0.6	10
CCCCC(NC(C)=O)c1nc2ccccc2[nH]1 (stereo not drawn)	-10	·	0.4	1.1	64*
Cc1csc(SCC(=O)c2c(N)n(C)c(=O)n(C)c2=O)n1	4	0.87	0.9	1	9
C/C(=N\N=C(/N)SC1CC(=O)N(c2ccccc2)C1=O)c1cccs1 (stereo not drawn)	56*	-0.59	0.7	0.4	29
CCn1c(SCc2ccccc2)nnc1C1CCN(S(=O)(=O)c2ccc(OC)cc2)CC1	-105	1.2	0.8	2*	20
NCc1ccc(-c2nc3ccccc3o2)cc1	70*	·	0	0.3	98*
CCOc1cc(S(=O)(=O)Nc2ccc(CC)cc2)ccc1Cl	80*	-2.4	0.5	0.2	46
CCCCN1C(=O)C(CC(=O)NCC)SC1=Nc1ccccc1 (stereo not drawn)	·	1.8	·	·	·
Nc1nnc(C(c2ccccc2)c2ccccc2)s1	33	0.35	0.6	0.7	37
C=CCn1c(CCNC(=O)c2cccs2)nnc1SCC(=O)c1ccc(Cl)cc1	79*	0.8	0.2	0.2	78*
CC(=O)NCCN1C(=O)C2C3c4ccccc4C(c4ccccc43)C2C1=O (stereo not drawn)	2	1.2	0.6	1	43
Cn1c(=O)c2ccccc2n(Cc2ccccc2F)c1=O	24	-0.42	0.5	0.8	52*
COc1ccc(C(C(=O)NC(C)(C)C)N(C(=O)CNC(=O)c2cccs2)c2ccc(C(C)C)cc2)cc1OC (stereo not drawn)	·	0.96	·	·	·
COc1cc2c(cc1OC)C(COc1ccc3c(C)cc(=O)oc3c1)N(C(=O)c1ccco1)CC2 (stereo not drawn)	·	-1.6	·	·	·
